In PubChem BioAssay (EPA / NIEHS):
Results filed as inconclusive are left out. The source made the active and inactive calls. Rule for the calls: active = hit-call score of the fitted dose curve at least 0.9, where 1 is the maximum; inconclusive = response in the unintended direction; inactive = score below 0.9.

test system: 5-hydroxytryptamine receptor 2C (pig); test: NVS_GPCR_p5HT2C: NovaScreen (NVS) G Protein-Coupled Receptor Assay for pig Serotonin, 5-Hydroxytryptamine Receptor 2C (5HT2C) (AID 2283288)
Procedure: NVS_GPCR_p5HT2C is a biochemical, single-readout assay that uses extracted gene-proteins from Pig choroid plexus membranes in a tissue-based cell-free assay. Measurements were taken 1 hour after chemical dosing in a 48-well plate.NVS_GPCR_p5HT2C is one of one assay component(s) measured or calculated from the NVS_GPCR_p5HT2C assay. It is designed to make measurements of radioligand binding, a form of binding reporter, as detected with scintillation counting signals by Filter-based radiodetection technology.Data from the assay component NVS_GPCR_p5HT2C was analyzed into 1 assay endpoint. This assay endpoint, NVS_GPCR_p5HT2C, was analyzed in the positive analysis fitting direction relative to DMSO as the negative control and baseline of activity. Using a type of binding reporter, loss-of-signal activity can be used to understand changes in the binding as they relate to the gene HTR2C. Furthermore, this assay endpoint can be referred to as a primary readout, because the performed assay has only produced 1 assay endpoint. To generalize the intended target to other relatable targets, this assay endpoint is annotated to the gpcr intended target family, where the subfamily is rhodopsin-like receptor.
Binding assays used specific radioligands (tritiated, iodinated) with non-radioactive competitive displacement ligands in agonist or antagonist protocols (as indicated) and various reference compounds and inhibitors to titrate specific binding to receptors and transporters. Most enzyme assays (CYPs, kinases, phosphatases, proteases, HDACs) used recombinant protein and specific substrates (fluorescence mostly, some colorimetric and radioactive) and inhibitors, followed by a biochemical separation of substrate and product. All assays for the biochemical HTS were initially run in duplicate at a single concentration (10 uM for CYP450 assays and 25 uM for all others). […] Each assay was run with positive and negative controls, and concurrent controls on every plate. The follow-up (secondary) screen tested active chemical-pairs in concentration series, as well as a few additional assays not tested in the primary screen, some selected negative inactives, and several cases re-run in the concentration series for confirmatory purposes.

| SMILES | AC50 | outcome |
| --- | --- | --- |
| CC(C)(O)c1coc(S(=O)(=O)NC(=O)Nc2c3c(cc4c2CCC4)CCC3)c1 | 25 µM (active) |  |
| Cn1c(=O)c2c(ncn2C)n(C)c1=O |  | inactive |
| O=P(OC(CCl)CCl)(OC(CCl)CCl)OC(CCl)CCl |  | inactive |
| Oc1ccc2c(c1)-c1ccccc1C2 | 4.27 µM (active) |  |
| COc1cccc(-c2ccc(/C=C\CN3CCCCCC3)cc2Cl)c1 | 11.8 µM (active) |  |
| Fc1ccccc1[C@@H](F)COC1CCC(Nc2ncnc3[nH]ncc23)CC1 (some centres not stated) | 7.93 µM (active) |  |
| COC(=O)c1c(Cl)c(Cl)c(C(=O)OC)c(Cl)c1Cl |  | inactive |
| CCCCCCc1ccc(O)cc1O | 16.7 µM (active) |  |
| CCOC(=O)c1ccc(C2CCC(NC[C@H](O)COc3ccc(O)c(NS(C)(=O)=O)c3)CC2)cc1 (some centres not stated) | 19.5 µM (active) |  |
| O=C(O)CC(O)C(=O)O (configuration not stated) |  | inactive |
| CCOC(=O)COc1ccc2c(c1)CC(NCC(O)c1cccc(Cl)c1)CC2 (configuration not stated) | 13.2 µM (active) |  |
| Cc1[nH]cnc1C[C@H]1CCc2c(C)c3ccccc3n2C1=O | 0.116 µM (active) |  |
